Assay results taken from ChEMBL document CHEMBL1961873, “Compounds: GSK PKIS; Assays: Nanosyn kinase panel” (2012).

Columns and labels:
[1] = target: T1, Inhibitor of nuclear factor kappa-B kinase subunit epsilon (Homo sapiens) (UniProt Q14164); settings: at 1 µM;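 also: reported values are averaged percent inhibition figures against human IKKε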
T1 sequence (whole entry): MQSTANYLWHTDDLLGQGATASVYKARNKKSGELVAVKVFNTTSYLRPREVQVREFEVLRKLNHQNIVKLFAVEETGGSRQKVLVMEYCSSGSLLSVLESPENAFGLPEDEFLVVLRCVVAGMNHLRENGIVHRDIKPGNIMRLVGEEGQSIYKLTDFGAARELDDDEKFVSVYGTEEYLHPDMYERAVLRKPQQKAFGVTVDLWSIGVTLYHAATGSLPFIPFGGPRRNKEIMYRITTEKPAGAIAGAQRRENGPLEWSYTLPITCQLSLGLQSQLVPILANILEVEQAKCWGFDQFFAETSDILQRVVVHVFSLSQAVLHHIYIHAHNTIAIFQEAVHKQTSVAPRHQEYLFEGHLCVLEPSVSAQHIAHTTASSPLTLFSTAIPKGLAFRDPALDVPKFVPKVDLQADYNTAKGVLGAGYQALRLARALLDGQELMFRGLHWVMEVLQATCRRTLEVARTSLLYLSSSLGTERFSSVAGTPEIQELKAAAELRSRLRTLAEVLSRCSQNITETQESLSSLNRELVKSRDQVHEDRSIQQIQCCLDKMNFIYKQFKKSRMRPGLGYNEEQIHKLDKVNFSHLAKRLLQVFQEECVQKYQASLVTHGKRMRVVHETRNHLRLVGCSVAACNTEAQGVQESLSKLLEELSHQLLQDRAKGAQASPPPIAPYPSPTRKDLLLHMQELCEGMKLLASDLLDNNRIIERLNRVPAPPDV

[2] = target: T2, Serine/threonine-protein kinase Nek1 (Homo sapiens) (UniProt Q96PY6); settings: at 0.1 µM
T2 sequence (whole entry): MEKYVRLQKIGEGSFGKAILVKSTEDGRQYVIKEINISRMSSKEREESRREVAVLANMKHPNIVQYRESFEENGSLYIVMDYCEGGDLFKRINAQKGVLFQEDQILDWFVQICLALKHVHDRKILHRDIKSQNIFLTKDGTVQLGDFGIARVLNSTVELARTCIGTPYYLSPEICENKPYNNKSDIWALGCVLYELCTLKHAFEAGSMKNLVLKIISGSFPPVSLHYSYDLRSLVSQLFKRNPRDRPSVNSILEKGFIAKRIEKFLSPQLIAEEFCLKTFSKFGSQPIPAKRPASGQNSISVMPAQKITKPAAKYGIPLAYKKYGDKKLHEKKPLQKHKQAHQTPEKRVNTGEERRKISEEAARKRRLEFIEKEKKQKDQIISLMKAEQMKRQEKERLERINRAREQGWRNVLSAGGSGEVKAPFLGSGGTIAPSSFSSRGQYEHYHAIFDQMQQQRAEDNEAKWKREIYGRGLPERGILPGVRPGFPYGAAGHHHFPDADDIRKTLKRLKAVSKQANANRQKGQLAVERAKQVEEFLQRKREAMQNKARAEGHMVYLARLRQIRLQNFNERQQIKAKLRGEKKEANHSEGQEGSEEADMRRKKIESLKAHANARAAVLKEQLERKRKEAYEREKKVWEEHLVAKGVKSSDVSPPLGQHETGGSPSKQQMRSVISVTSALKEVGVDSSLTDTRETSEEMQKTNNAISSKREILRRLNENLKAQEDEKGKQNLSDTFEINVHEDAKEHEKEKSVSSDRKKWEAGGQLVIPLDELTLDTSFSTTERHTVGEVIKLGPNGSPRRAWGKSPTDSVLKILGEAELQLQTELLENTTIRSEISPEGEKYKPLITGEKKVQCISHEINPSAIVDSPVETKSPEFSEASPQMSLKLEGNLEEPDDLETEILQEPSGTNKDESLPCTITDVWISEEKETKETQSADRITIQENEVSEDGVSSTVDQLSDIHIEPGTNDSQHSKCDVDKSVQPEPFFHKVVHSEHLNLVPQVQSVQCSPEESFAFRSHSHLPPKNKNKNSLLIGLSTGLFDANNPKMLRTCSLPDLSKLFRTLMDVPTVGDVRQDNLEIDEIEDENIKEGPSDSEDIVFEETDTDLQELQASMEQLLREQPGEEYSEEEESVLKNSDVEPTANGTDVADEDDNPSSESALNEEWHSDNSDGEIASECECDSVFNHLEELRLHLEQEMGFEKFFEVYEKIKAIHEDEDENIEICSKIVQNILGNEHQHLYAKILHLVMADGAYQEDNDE

[3] = target: T2, Serine/threonine-protein kinase Nek1 (Homo sapiens); settings: at 1 µM
[4] = target: T3, Serine/threonine-protein kinase Nek2 (Homo sapiens) (UniProt P51955); settings: at 0.1 µM
T3 sequence (whole entry): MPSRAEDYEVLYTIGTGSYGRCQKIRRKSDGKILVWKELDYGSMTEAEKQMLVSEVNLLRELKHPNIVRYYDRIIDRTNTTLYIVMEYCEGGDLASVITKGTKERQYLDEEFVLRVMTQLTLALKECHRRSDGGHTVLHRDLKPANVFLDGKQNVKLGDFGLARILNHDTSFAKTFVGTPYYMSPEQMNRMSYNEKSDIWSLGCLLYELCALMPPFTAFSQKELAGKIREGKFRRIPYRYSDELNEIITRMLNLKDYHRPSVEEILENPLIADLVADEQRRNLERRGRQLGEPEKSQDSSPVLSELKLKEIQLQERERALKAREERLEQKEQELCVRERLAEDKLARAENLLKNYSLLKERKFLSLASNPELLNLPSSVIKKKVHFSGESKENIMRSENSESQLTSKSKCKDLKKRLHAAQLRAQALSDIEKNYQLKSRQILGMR

[5] = target: T3, Serine/threonine-protein kinase Nek2 (Homo sapiens); settings: at 1 µM
[6] = target: Serine/threonine-protein kinase Nek6 (Homo sapiens) (UniProt Q9HC98); settings: at 0.1 µM
[7] = target: Serine/threonine-protein kinase Nek6 (Homo sapiens) (UniProt Q9HC98); settings: at 1 µM
[8] = target: Serine/threonine-protein kinase Nek7 (Homo sapiens) (UniProt Q8TDX7); settings: at 0.1 µM
[9] = target: Serine/threonine-protein kinase Nek7 (Homo sapiens) (UniProt Q8TDX7); settings: at 1 µM
[10] = target: T4, Serine/threonine-protein kinase Nek9 (Homo sapiens) (UniProt Q8TD19); settings: at 0.1 µM
T4 sequence (whole entry): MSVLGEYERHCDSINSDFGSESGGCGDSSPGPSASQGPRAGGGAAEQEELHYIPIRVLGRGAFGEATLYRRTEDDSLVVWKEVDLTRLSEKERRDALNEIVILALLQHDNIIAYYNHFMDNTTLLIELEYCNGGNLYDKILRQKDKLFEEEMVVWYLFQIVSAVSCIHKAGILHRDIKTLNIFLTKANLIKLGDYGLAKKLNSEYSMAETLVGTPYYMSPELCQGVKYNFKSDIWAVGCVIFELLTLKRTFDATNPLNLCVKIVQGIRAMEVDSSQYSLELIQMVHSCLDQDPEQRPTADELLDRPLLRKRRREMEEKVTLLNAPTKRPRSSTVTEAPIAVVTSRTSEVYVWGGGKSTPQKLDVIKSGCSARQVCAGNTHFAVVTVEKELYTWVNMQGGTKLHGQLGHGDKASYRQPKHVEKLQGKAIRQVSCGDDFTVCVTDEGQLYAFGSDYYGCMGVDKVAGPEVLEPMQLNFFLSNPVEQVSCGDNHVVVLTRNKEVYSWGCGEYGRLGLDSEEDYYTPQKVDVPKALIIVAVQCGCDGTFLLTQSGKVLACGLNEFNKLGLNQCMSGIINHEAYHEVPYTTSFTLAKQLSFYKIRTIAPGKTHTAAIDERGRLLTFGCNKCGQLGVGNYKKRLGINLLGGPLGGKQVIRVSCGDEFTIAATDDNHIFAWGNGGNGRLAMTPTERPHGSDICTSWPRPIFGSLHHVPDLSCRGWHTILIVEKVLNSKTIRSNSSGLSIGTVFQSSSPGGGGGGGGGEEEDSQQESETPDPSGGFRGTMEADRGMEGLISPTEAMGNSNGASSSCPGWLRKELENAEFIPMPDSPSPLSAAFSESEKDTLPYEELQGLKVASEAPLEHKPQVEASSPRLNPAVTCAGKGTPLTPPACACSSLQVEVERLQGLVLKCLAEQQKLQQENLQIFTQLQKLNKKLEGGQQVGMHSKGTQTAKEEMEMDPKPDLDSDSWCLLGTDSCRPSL

[11] = target: T4, Serine/threonine-protein kinase Nek9 (Homo sapiens); settings: at 1 µM
[12] = target: Serine/threonine-protein kinase PLK1 (Homo sapiens) (UniProt P53350); settings: at 0.1 µM
[13] = target: Serine/threonine-protein kinase PLK1 (Homo sapiens) (UniProt P53350); settings: at 1 µM
[14] = target: T5, Dual specificity protein kinase TTK (Homo sapiens) (UniProt P33981); settings: at 0.1 µM
T5 sequence (whole entry): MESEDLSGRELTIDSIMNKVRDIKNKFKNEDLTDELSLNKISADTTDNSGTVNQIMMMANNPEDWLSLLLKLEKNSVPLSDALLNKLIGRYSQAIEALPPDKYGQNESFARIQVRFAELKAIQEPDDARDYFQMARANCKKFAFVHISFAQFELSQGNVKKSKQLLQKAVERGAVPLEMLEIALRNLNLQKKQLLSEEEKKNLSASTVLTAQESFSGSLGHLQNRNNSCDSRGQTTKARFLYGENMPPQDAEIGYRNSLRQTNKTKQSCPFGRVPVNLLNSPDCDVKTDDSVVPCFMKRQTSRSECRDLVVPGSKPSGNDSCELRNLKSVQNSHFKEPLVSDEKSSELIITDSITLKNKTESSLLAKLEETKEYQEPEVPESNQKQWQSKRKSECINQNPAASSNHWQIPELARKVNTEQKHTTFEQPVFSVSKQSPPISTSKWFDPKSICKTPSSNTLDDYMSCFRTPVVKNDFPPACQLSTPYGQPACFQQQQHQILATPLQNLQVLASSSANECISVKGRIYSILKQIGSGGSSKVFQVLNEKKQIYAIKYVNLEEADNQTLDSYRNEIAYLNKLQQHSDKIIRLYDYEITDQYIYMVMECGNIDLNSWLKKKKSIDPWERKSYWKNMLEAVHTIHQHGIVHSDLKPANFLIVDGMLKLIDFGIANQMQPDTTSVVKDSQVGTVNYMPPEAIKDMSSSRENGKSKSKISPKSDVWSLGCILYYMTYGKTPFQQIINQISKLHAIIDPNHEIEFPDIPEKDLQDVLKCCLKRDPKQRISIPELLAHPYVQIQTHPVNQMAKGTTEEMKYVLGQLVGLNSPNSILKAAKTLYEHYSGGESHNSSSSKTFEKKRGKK

[15] = tested on: T6, Receptor-type tyrosine-protein kinase FLT3 (Homo sapiens), P36888 [D835Y]; settings: at 1 µM
T6 sequence (whole entry): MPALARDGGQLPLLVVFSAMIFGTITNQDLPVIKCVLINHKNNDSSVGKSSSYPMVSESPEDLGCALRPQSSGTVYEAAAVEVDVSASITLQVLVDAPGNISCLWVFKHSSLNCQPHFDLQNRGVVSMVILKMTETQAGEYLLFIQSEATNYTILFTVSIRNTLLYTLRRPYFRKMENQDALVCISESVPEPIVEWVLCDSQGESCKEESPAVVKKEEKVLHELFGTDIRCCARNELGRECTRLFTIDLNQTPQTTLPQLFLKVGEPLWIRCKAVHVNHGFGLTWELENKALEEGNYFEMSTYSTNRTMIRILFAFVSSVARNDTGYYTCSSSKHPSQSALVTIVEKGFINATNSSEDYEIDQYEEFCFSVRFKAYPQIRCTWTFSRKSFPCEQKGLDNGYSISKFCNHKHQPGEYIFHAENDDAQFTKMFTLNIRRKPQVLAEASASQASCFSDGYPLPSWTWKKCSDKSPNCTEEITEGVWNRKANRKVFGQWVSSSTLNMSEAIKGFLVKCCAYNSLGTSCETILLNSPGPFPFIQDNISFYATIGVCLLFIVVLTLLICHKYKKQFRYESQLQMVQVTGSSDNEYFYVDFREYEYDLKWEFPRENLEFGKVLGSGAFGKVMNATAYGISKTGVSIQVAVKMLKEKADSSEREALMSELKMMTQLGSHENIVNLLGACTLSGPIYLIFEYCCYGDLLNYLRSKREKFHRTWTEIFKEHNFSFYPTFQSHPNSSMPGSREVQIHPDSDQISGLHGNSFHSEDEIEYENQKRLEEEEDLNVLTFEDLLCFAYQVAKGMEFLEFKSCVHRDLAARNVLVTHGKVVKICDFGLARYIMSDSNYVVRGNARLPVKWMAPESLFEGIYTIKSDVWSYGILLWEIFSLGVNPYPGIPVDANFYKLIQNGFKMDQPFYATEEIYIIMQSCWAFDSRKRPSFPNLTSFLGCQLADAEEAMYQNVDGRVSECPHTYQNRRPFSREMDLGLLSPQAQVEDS

[16] = target: Vascular endothelial growth factor receptor 3 (Homo sapiens) (UniProt P35916); settings: at 0.1 µM
[17] = target: Vascular endothelial growth factor receptor 3 (Homo sapiens) (UniProt P35916); settings: at 1 µM
[18] = target: Macrophage colony-stimulating factor 1 receptor (Homo sapiens) (UniProt P07333); settings: at 0.1 µM
[19] = target: Macrophage colony-stimulating factor 1 receptor (Homo sapiens) (UniProt P07333); settings: at 1 µM
[20] = target: Tyrosine-protein kinase Fyn (Homo sapiens) (UniProt P06241); settings: at 0.1 µM
Tyrosine-protein kinase Fyn (Homo sapiens), sequence (P06241 2-537 limits assumed): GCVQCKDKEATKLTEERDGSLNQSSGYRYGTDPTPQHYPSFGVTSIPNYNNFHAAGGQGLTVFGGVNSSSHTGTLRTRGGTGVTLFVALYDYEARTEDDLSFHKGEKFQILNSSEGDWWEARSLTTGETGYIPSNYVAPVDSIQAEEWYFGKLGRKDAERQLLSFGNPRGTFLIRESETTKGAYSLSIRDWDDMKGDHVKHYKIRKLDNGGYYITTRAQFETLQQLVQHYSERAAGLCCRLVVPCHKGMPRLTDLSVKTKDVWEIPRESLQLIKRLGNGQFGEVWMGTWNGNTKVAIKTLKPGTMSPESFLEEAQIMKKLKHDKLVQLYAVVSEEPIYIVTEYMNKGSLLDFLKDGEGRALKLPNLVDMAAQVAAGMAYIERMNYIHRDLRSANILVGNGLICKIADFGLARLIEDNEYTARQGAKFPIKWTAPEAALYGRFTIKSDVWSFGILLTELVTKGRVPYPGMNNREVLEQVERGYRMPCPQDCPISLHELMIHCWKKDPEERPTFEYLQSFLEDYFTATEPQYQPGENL

Serine/threonine-protein kinase PLK1 (Homo sapiens), sequence (P53350 whole entry): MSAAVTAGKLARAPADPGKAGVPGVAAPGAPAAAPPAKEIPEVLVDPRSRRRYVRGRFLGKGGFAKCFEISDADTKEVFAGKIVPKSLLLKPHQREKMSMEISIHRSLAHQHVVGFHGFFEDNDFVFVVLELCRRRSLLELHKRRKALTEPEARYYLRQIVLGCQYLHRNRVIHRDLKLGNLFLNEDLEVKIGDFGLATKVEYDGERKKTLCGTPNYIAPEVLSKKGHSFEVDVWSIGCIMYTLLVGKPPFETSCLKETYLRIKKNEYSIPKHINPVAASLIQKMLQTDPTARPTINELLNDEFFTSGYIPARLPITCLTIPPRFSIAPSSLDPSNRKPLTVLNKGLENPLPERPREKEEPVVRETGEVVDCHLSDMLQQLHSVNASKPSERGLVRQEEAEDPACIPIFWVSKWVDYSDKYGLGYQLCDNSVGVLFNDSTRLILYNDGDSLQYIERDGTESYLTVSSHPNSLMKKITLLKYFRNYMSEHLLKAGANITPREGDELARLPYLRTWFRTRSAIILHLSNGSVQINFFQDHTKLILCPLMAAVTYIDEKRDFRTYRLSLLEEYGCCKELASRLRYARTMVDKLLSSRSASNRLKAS
Macrophage colony-stimulating factor 1 receptor (Homo sapiens), sequence (P07333 whole entry): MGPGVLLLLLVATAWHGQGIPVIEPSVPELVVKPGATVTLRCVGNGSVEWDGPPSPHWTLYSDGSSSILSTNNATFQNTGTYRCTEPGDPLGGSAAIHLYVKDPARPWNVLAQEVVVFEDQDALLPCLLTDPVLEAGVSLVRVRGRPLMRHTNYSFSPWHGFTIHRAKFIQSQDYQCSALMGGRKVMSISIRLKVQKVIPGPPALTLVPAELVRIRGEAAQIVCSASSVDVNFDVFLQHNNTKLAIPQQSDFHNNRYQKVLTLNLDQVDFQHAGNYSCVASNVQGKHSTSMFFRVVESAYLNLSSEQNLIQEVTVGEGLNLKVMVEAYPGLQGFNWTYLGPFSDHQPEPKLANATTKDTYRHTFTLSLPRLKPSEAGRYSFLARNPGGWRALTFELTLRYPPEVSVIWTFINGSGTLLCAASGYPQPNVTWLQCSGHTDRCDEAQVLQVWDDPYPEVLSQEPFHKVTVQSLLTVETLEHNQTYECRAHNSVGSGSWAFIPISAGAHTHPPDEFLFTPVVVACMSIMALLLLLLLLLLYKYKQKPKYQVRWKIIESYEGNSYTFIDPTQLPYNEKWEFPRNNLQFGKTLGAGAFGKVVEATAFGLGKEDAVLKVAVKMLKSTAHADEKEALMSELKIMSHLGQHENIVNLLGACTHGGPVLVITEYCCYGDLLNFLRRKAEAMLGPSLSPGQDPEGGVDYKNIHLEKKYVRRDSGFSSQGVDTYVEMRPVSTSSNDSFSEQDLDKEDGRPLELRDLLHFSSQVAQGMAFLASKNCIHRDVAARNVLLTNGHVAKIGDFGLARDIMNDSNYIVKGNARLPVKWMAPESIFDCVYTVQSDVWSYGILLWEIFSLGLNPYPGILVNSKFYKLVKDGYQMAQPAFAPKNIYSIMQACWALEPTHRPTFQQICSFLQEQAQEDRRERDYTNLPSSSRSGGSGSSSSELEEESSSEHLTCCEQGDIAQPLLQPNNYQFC
Serine/threonine-protein kinase Nek6 (Homo sapiens), sequence (Q9HC98 whole entry): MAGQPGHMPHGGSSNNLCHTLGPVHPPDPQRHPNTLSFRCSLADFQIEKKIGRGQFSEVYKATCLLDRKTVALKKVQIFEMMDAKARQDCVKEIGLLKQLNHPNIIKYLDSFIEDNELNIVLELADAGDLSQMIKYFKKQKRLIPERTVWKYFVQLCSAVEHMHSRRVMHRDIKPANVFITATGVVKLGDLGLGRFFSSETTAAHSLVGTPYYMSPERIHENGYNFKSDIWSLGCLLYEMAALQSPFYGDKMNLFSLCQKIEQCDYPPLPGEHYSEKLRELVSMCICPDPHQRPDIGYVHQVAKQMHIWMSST
Serine/threonine-protein kinase Nek7 (Homo sapiens), sequence (Q8TDX7 whole entry, looked up): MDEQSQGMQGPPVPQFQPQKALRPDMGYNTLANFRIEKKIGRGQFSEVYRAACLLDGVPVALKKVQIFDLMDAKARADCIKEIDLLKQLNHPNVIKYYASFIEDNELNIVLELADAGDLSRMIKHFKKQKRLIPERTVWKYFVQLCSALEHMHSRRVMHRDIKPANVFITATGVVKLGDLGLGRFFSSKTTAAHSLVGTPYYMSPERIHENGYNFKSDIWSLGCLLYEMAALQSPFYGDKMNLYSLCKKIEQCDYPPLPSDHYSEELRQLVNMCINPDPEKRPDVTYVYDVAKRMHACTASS
Vascular endothelial growth factor receptor 3 (Homo sapiens), sequence (P35916 whole entry): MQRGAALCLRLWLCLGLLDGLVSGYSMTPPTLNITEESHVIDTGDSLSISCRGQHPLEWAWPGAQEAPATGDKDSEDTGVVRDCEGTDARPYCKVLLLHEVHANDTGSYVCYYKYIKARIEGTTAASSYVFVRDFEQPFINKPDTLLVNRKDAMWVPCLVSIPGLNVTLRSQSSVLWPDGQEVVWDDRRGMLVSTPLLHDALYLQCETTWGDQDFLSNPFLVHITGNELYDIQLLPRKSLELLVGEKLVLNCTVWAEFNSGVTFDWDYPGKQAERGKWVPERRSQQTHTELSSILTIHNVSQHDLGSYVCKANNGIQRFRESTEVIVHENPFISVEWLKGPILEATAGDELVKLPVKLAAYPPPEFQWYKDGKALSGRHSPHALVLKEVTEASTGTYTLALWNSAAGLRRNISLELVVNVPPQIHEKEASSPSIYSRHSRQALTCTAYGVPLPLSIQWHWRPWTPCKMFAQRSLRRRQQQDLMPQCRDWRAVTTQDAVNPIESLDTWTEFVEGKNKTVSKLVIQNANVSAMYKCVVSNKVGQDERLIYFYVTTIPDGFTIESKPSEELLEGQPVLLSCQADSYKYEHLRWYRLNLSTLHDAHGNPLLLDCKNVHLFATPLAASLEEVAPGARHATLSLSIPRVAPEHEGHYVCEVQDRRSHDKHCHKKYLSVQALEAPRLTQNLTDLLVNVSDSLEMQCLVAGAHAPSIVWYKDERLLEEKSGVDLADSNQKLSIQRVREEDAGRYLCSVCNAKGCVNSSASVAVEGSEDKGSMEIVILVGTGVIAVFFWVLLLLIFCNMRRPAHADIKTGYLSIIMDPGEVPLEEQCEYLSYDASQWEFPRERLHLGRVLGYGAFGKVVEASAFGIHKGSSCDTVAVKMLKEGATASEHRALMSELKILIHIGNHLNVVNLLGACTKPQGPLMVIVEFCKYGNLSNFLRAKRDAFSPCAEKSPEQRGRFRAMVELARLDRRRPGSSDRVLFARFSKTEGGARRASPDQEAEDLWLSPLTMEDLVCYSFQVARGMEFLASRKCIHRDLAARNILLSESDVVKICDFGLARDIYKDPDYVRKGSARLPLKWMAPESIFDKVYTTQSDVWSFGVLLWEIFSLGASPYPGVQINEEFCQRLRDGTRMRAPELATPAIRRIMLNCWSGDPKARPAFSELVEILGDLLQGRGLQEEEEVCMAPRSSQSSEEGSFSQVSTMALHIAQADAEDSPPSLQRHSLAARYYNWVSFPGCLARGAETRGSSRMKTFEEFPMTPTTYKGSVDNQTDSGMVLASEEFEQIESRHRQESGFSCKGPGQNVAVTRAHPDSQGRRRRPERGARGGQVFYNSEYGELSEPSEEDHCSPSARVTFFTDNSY

SMILES	inhibition [1] [%]	inhibition [2] [%]	inhibition [3] [%]	inhibition [4] [%]	inhibition [5] [%]	inhibition [6] [%]	inhibition [7] [%]	inhibition [8] [%]	inhibition [9] [%]	inhibition [10] [%]	inhibition [11] [%]	inhibition [12] [%]	inhibition [13] [%]	inhibition [14] [%]	inhibition [15] [%]	inhibition [16] [%]	inhibition [17] [%]	inhibition [18] [%]	inhibition [19] [%]	inhibition [20] [%]
Cc1ccc2c(-c3ccnc(Nc4ccccc4)n3)c(-c3ccc(F)cc3)nn2n1	3.29	2.02	2.14	4.21	3	4.02	-0.68	2.06	2.94	-1.05	5.94	1.63	1.62	4.36	-2.14	5.68	28.3	10.5	45.1	18.7
CC(C)(CO)CNC(=O)c1ccc2c(c1)/C(=N/Nc1ccc(S(N)(=O)=O)cc1)C(=O)N2	59.7	0.37	1.29	0.26	0.85	1.63	0.2	-1.3	2.36	2.95	8.02	1.21	0.88	61.5	45.6	4.05	44.3	-6.57	3.69	10.9
CCc1nn2ncccc2c1-c1ccnc(NC2CC2)n1	6.61	3.1	4.93	3.32	3.36	2.16	3.98	1.99	3.9	2.26	9.21	1.29	4.87	-1.9	8.73	4.93	4.12	2.72	4.83	1.74
CN1CCC(n2cnc(-c3ccc(F)cc3)c2-c2ccnc(N)n2)CC1	7.06	-0.73	0.96	2.43	2.64	2.5	2.17	3.21	3.4	7.9	11.4	2.4	0.91	5.14	1.95	1.56	2.31	2.19	6.29	0.4
